The source of these data is the supplement of paper PMC7156485.

SMILES strings stand for the structures. Where “and” joins values, the source holds several entries; their conditions need not be identical. Equal entries are not always repeated.

Common to all, as to conditions: concentration: 10 µM; 24 h
Assay [1] deals with HCC1569. The experiment in a line: cell number relative to DMSO (% of DMSO); higher = more cells (less growth inhibition / toxicity). The gist of the method: (§1)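 Compounds were applied at 10 µM for 24 h at 37 °C, in triplicate, to HCC1569 and TDF cells. The cells were then fixed and stained for H1.0, and nuclei were counterstained with DAPI. Nuclear H1.0 intensity or cell number is reported relative to the plate control as a percent, taking the median of replicates. Smoothing for positional effects was applied to HCC1569 values only.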

The subject of assay [2] is TDF. The assay is described as above. An outline of the steps:
as §1

For assay [3], the system named is TDF. Nature of the assay: H1.0 immunofluorescence intensity relative to DMSO (% of DMSO); higher = stronger H1.0 induction, active = 120 or more. An outline of the steps: as §1
Assay [4] concerns HCC1569. The experiment in a line: H1.0 immunofluorescence intensity relative to DMSO (% of DMSO); higher = stronger H1.0 induction, active = 140 or more. An outline of the steps: as §1
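Throughout, for H1.0 immunofluorescence intensity relative to DMSO: TDF is a line of transformed human dermal fibroblasts of mesenchymal origin.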
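Throughout, for cell number relative to DMSO: TDF denotes transformed human dermal fibroblasts of mesenchymal origin.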

On to `CC(=O)OC12COC1CC(O)C1(C)C(=O)C(O)C3=C(C)C(OC(=O)C(O)C(NC(=O)OC(C)(C)C)c4ccccc4)CC(O)(C(OC(=O)c4ccccc4)C21)C3(C)C` (configuration not stated) [Docetaxil], for which the cell number came to 61.6 with HCC1569 [1] and 13 in the assay on TDF [2]. In addition, the H1.0 immunofluorescence intensity with TDF [3] is 147 (active); in the assay on HCC1569 [4], 144 (active).
For `CCCCOC(=O)NS(=O)(=O)c1sc(CC(C)C)cc1-c1ccc(Cn2c(CC)nc3c(C)cc(C)nc32)cc1`, in that order: 99.7, 106, 84.8 (inactive) and 100 (inactive).
The like results for `CC1OC(Oc2c(-c3ccc(O)c(O)c3)oc3cc(O)cc(O)c3c2=O)C(O)C(O)C1O` (configuration not stated) [Quercitrin] were, in that order, 97.5, 106, 101 (inactive) and 99.1 (inactive).
The like results for `c1ccc(-c2ccccn2)nc1` [2,2'-Bipyridyl] were, in that order, 107, 95, 104 (inactive) and 102 (inactive).
`O=S(=O)(NCCNCC=Cc1ccc(Br)cc1)c1cccc2cnccc12`: the cell number with HCC1569 [1] is 92.1 and 91.5; in the assay with TDF [2] it was 98.1 and 96.7. Also, the H1.0 immunofluorescence intensity in the assay on TDF [3] is 93.6 (inactive) and 99.1 (inactive); in the assay on HCC1569 [4], 84.2 (inactive) and 136 (inactive).
Take `Cl.N=C(N)c1ccccc1` [Benzamidine hydrochloride]: the results for the cell number in the assay with HCC1569 [1] and with TDF [2] were 100 and 103, respectively. Also, the values for the H1.0 immunofluorescence intensity with TDF [3] and in the assay on HCC1569 [4] were 94 (inactive) and 85.3 (inactive), respectively.
For `COc1cc(Br)c(S(=O)(=O)Nc2ccc(Cl)c(O[C@@H]3CCN(C)C3)c2)cc1OC`, in that order: 83.2, 82.9, 94.8 (inactive) and 137 (inactive).
Consider `CC(CN(C)C)CN1c2ccccc2CCc2ccccc21.O=C(O)C=CC(=O)O` (configuration not stated) [Trimipramine maleate], for which the cell number in the assay on HCC1569 [1] and in the assay with TDF [2] was 106 throughout. Further, the H1.0 immunofluorescence intensity was 102 (inactive) in the assay with TDF [3] and 109 (inactive) in the assay with HCC1569 [4].
Regarding `O=c1c(O)c(-c2ccccc2O)oc2cc(O)cc(O)c12` [Datiscetin], the cell number in the assay with HCC1569 [1] was found to be 101; in the assay on TDF [2] it was 106. Moreover, the H1.0 immunofluorescence intensity in the assay on TDF [3] is 92.1 (inactive); in the assay with HCC1569 [4], 87.7 (inactive).
As to `Br.Br.NC(N)=NCCSSCCN=C(N)N` [Guanidinoethyl disulfide dihydrobromide], the cell number was 100 in the assay with HCC1569 [1] and 108 in the assay on TDF [2]. Further, the H1.0 immunofluorescence intensity with TDF [3] is 96.5 (inactive); in the assay with HCC1569 [4], 98.8 (inactive).
For `O=C1C(Cl)=C(N2C(=O)CCC2=O)C(=O)c2ccccc21` [MEK Inhibitor II], the cell number amounted to 98.9 in the assay on HCC1569 [1] and 110 in the assay with TDF [2]. Further, the H1.0 immunofluorescence intensity was 90.5 (inactive) in the assay with TDF [3] and 121 (inactive) in the assay with HCC1569 [4].
For `CC(C)(Oc1ccc(C2CC2(Cl)Cl)cc1)C(=O)O` (configuration not stated) [Ciprofibrate], in that order: 104, 110, 97.8 (inactive) and 98.1 (inactive).
Take `CCN(CC)CCOCCOC(=O)C1(c2ccccc2)CCCC1.O=C(O)CC(O)(CC(=O)O)C(=O)O` [Carbetapentane citrate]: the figures for the cell number in the assay on HCC1569 [1] and with TDF [2] were 86.4 and 89, respectively. Moreover, the H1.0 immunofluorescence intensity with TDF [3] was 107 (inactive); in the assay with HCC1569 [4], 97.4 (inactive).
For the compound `CCCCCCCCCCCCC(=O)O` [Tridecanoic acid], the results for the cell number with HCC1569 [1] and with TDF [2] were 105 and 92.9, respectively. The H1.0 immunofluorescence intensity in the assay with TDF [3] is 107 (inactive); in the assay on HCC1569 [4], 101 (inactive).
As to `COc1nccc(-c2c(-c3ccc(F)cc3)ncn2C2CCC(O)CC2)n1` (configuration not stated), the cell number in the assay on HCC1569 [1] amounted to 100; with TDF [2], 112. The H1.0 immunofluorescence intensity in the assay on TDF [3] was 85.5 (inactive); in the assay on HCC1569 [4], 117 (inactive).
`Cn1nc2c3c(cccc31)C(=O)c1ccccc1-2` [JNK Inhibitor,                    Negative Control]: the cell number in the assay on HCC1569 [1] amounted to 102; with TDF [2] it was 95.3. For the same compound, the H1.0 immunofluorescence intensity is 90.4 (inactive) with TDF [3] and 136 (inactive) in the assay with HCC1569 [4].
The like results for `O=[N+]([O-])c1cc(S(=O)(=O)Nc2ccc(O)c3ccccc23)ccc1Cl` [4-chloro-N-(4-hydroxy-1-naphthyl)-3-nitrobenzenesulfonamide] were, in that order, 85.3, 76.6, 106 (inactive) and 115 (inactive).
`CC(C)Nc1cccnc1N1CCN(C(=O)c2cc3cc(NS(C)(=O)=O)ccc3[nH]2)CC1.CS(=O)(=O)O` [Delavirdine mesylate]: the values for the cell number in the assay on HCC1569 [1] and with TDF [2] were 101 and 102, respectively. For the same compound, the H1.0 immunofluorescence intensity in the assay with TDF [3] is 99.1 (inactive); in the assay with HCC1569 [4], 110 (inactive).
The like results for `CC12CCC3c4ccc(O)cc4CCC3C1CCC2O` (stereo not drawn) [beta-Estradiol] were, in that order, 90.6, 89.3, 101 (inactive) and 95.3 (inactive).
On to `Cl.Cl.NCCCCN` [Putrescine dihydrochloride], for which the cell number stood at 102 with HCC1569 [1] and 118 with TDF [2]. Further, the H1.0 immunofluorescence intensity in the assay on TDF [3] is 94.1 (inactive); with HCC1569 [4] it was 98.2 (inactive).
For `CCN1CCCC1CNC(=O)c1cc(S(N)(=O)=O)ccc1OC` (single isomer, unassigned; (-)) [(-)-Sulpiride], in that order: 99.4, 101, 90.9 (inactive) and 98.5 (inactive).
Turning to `Cl.c1ccc(-n2c(C3=NCCN3)cc3ccccc32)cc1`, the values for the cell number with HCC1569 [1] and in the assay on TDF [2] were 98.8 and 92.4, respectively. Also, the H1.0 immunofluorescence intensity is 105 (inactive) in the assay on TDF [3] and 101 (inactive) with HCC1569 [4].
On to `NC/C=C/C(=O)O` [(E)-4-amino-2-butenoic acid], for which the cell number in the assay on HCC1569 [1] came to 97.2; with TDF [2], 105. The H1.0 immunofluorescence intensity is 93.2 (inactive) in the assay on TDF [3] and 99.6 (inactive) with HCC1569 [4].
